Experimental data taken from PubChem BioAssay AID1159580 (chemical genetic matrix, 2015).
In all, about 5,500 compounds went through this assay and about 2,000 (36%) were called active. About 18% were inconclusive and are not listed. Rule as the data show it: active = normalized growth mostly below about 0.91 (no sharp cut-off); inconclusive = no clear call, values can overlap the other calls; inactive = mostly above about 0.92. Some of the results follow.

Assay: chemical genetic growth profiling, strain panel (AID 1159580);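 also: tested at 20 µM; growth read once vehicle control cultures reached saturation at 30 °C; 1 = growth at the plate median or of vehicle wells; lower values mean less growth of the strain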
Settings: growth OD

Measured: normalized growth

CC(C)(C)NCC(O)c1cc(Cl)c(N)c(Cl)c1 (centres undefined)
inactive: S. cerevisiae deletion strains, locus YJR043C, strain POL32, hits give low values 1.01 | S. cerevisiae deletion strains, locus YJR075W, strain HOC1, hits give low values 1.01 | S. cerevisiae deletion strains, locus YKL009W, strain mrt4, hits give low values 1 | S. cerevisiae deletion strains, locus YKL068W, hits give low values 1 | S. cerevisiae deletion strains, locus YKL085W, strain MDH1 (second series), hits give low values 1.01 | S. cerevisiae deletion strains, locus YKL085W, strain MDH1, hits give low values 1.01 | S. cerevisiae deletion strains, locus YKL160W, strain elf1, hits give low values 0.998 | S. cerevisiae deletion strains, locus YKL190W, strain CNB1, hits give low values 1 | S. cerevisiae deletion strains, locus YKR001C, strain vps1, hits give low values 1.01 | S. cerevisiae deletion strains, locus YKR026C, strain gcn3, hits give low values 0.999 | S. cerevisiae deletion strains, locus YKR091W, strain srl3, hits give low values 1 | S. cerevisiae deletion strains, locus YLL001W, strain dnm1, hits give low values 0.983 | S. cerevisiae deletion strains, locus YLL026W, hits give low values 0.992 | S. cerevisiae deletion strains, locus YLL041C, strain sdh2, hits give low values 1 | S. cerevisiae deletion strains, locus YLR027C, strain aat2, hits give low values 0.999 | S. cerevisiae deletion strains, locus YLR039C, strain RIC1, hits give low values 1.02 | S. cerevisiae deletion strains, locus YLR058C, strain SHM2, hits give low values 1.02 | S. cerevisiae deletion strains, locus YLR102C, strain apc9, hits give low values 0.992 | S. cerevisiae deletion strains, locus YLR221C, strain rsa3, hits give low values 1 | S. cerevisiae deletion strains, locus YLR258W, strain gsy2, hits give low values 0.993 | S. cerevisiae deletion strains, locus YLR262C, strain YPT6 (second series), hits give low values 0.999 | S. cerevisiae deletion strains, locus YLR262C, strain YPT6, hits give low values 1.05 | S. cerevisiae deletion strains, locus YLR268W, strain sec22, hits give low values 0.977 | S. cerevisiae deletion strains, locus YLR320W, strain mms22, hits give low values 0.996 | S. cerevisiae deletion strains, locus YLR330W, strain CHS5, hits give low values 1.01 | S. cerevisiae deletion strains, locus YLR342W, strain FKS1 (second series), hits give low values 1.02 | S. cerevisiae deletion strains, locus YLR342W, strain FKS1, hits give low values 1 | S. cerevisiae deletion strains, locus YLR357W, strain rsc2, hits give low values 1 | S. cerevisiae deletion strains, locus YLR370C, strain arc18, hits give low values 1 | S. cerevisiae deletion strains, locus YLR371W, strain rom2, hits give low values 0.991 | S. cerevisiae deletion strains, locus YLR384C, strain iki3, hits give low values 1 | S. cerevisiae deletion strains, locus YLR418C, strain cdc73, hits give low values 0.976 | S. cerevisiae deletion strains, locus YML016C, strain PPZ1, hits give low values 1.01 | S. cerevisiae deletion strains, locus YML032C, strain rad52, hits give low values 0.992 | S. cerevisiae deletion strains, locus YML120C, strain ndi1, hits give low values 1.01 | S. cerevisiae deletion strains, locus YML124C, strain tub3, hits give low values 0.999 | S. cerevisiae deletion strains, locus YMR058W, strain fet3, hits give low values 0.998 | S. cerevisiae deletion strains, locus YMR078C, strain ctf18, hits give low values 1 | S. cerevisiae deletion strains, locus YMR125W, strain sto1, hits give low values 0.99 | S. cerevisiae deletion strains, locus YMR129W, hits give low values 1.01 | S. cerevisiae deletion strains, locus YMR205C, strain PFK2, hits give low values 0.982 | S. cerevisiae deletion strains, locus YMR223W, strain ubp8, hits give low values 1 | S. cerevisiae deletion strains, locus YMR231W, strain pep5, hits give low values 1 | S. cerevisiae deletion strains, locus YMR263W, strain SAP30, hits give low values 1.01 | S. cerevisiae deletion strains, locus YMR307W, strain GAS1, hits give low values 0.995 | S. cerevisiae deletion strains, locus YNL067W, strain RPL9B, hits give low values 1.01 | S. cerevisiae deletion strains, locus YNL071W, strain lat1, hits give low values 1 | S. cerevisiae deletion strains, locus YNL128W, strain TEP1, hits give low values 1.02 | S. cerevisiae deletion strains, locus YNL153C, strain GIM3, hits give low values 1 | S. cerevisiae deletion strains, locus YNL209W, strain ssb2, hits give low values 1.01 | S. cerevisiae deletion strains, locus YNL233W, strain BNI4, hits give low values 1.01 | S. cerevisiae deletion strains, locus YNL248C, strain rpa49, hits give low values 1 | S. cerevisiae deletion strains, locus YNL250W, strain rad50, hits give low values 0.989 | S. cerevisiae deletion strains, locus YNL271C, strain bni1, hits give low values 0.99 | S. cerevisiae deletion strains, locus YNL298W, strain CLA4, hits give low values 0.992 | S. cerevisiae deletion strains, locus YNL307C, strain MCK1, hits give low values 0.996 | S. cerevisiae deletion strains, locus YNL322C, strain KRE1 (second series), hits give low values 0.997 | S. cerevisiae deletion strains, locus YNL322C, strain KRE1, hits give low values 1.01 | S. cerevisiae deletion strains, locus YNR049C, strain mso1, hits give low values 0.997 | S. cerevisiae deletion strains, locus YNR052C, strain pop2, hits give low values 1 | S. cerevisiae deletion strains, locus YOL006C, strain TOP1, hits give low values 1.05 | S. cerevisiae deletion strains, locus YOL012C, strain htz1 1.23 | S. cerevisiae deletion strains, locus YOL147C, strain pex11, hits give low values 1 | S. cerevisiae deletion strains, locus YOR001W, strain rrp6, hits give low values 0.99 | S. cerevisiae deletion strains, locus YOR061W, strain CKA2, hits give low values 1.01 | S. cerevisiae deletion strains, locus YOR069W, strain VPS5, hits give low values 1.01 | S. cerevisiae deletion strains, locus YOR070C, strain gyp1, hits give low values 0.994 | S. cerevisiae deletion strains, locus YOR080W, strain dia2, hits give low values 0.998 | S. cerevisiae deletion strains, locus YOR083W, strain WHI5, hits give low values 1 | S. cerevisiae deletion strains, locus YOR106W, strain vam3, hits give low values 0.996 | S. cerevisiae deletion strains, locus YOR136W, strain idh2, hits give low values 0.991 | S. cerevisiae deletion strains, locus YOR144C, strain elg1, hits give low values 0.999 | S. cerevisiae deletion strains, locus YOR184W, strain ser1, hits give low values 1 | S. cerevisiae deletion strains, locus YOR265W, strain rbl2, hits give low values 1 | S. cerevisiae deletion strains, locus YOR270C, strain vph1, hits give low values 0.958 | S. cerevisiae deletion strains, locus YOR290C, strain snf2, hits give low values 0.971 | S. cerevisiae deletion strains, locus YOR316C, strain cot1, hits give low values 1 | S. cerevisiae deletion strains, locus YPL051W, strain arl3, hits give low values 0.995 | S. cerevisiae deletion strains, locus YPL055C, strain LGE1, hits give low values 0.993 | S. cerevisiae deletion strains, locus YPL078C, strain atp4, hits give low values 0.991 | S. cerevisiae deletion strains, locus YPL106C, strain sse1, hits give low values 0.985 | S. cerevisiae deletion strains, locus YPL240C, strain hsp82, hits give low values 1.01 | S. cerevisiae deletion strains, locus YPL241C, strain CIN2, hits give low values 1 | S. cerevisiae deletion strains, locus YPR119W, strain clb2, hits give low values 0.999 | S. cerevisiae deletion strains, locus YPR141C, strain kar3, hits give low values 0.996 | S. cerevisiae deletion strains, locus YPR163C, strain tif3, hits give low values 0.999 | S. cerevisiae deletion strains, locus YPR167C, strain met16, hits give low values 0.994 | S. cerevisiae deletion strains, strain wtn01, hits give low values 0.971 | S. cerevisiae strains, strain wild type, hits give low values 1
